Assay results from PubChem BioAssay (NCATS).
Results filed as inconclusive are left out. Active and inactive are the calls of the source. Calls follow the shape of the dose curve; as a rule, active = well fitted cell-killing curve with a large enough effect; inconclusive = small, poorly fitted or top-dose-only effect, or effect the other way; inactive = flat fitted curve, though single readings scatter.

Key:
Test in all cases: Primary qHTS to identify gynecologic anti-cancer compounds using libraries of approved drugs and bioactive compounds (AID 1345084); also: nearly all actives have a fitted effect of over 55% in size
[1] = system: C33A; conditions: Gynecologic cancer cell panel viability, ATPlite luminescence, 48 h; series mostly up to 57.5 µM
Procedure, shortened: (§1)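 Cells, 1,000 per well, were allowed to settle for 16 h at 37 C before compound addition. Five concentrations were tested for 48 h, and viability was read by ATPlite luminescence after 15 min at room temperature.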

[2] = system: CAOV3; conditions: Gynecologic cancer cell panel viability, ATPlite luminescence, 48 h; series mostly up to 57.5 µM
Procedure, shortened: as §1

[3] = system: CASKI; conditions: Gynecologic cancer cell panel viability, ATPlite luminescence, 48 h; series mostly up to 57.5 µM
Procedure, shortened: as §1

[4] = system: Es-2; conditions: Gynecologic cancer cell panel viability, ATPlite luminescence, 48 h; series mostly up to 57.5 µM
Procedure, shortened: as §1

[5] = system: HeLa; conditions: Gynecologic cancer cell panel viability, ATPlite luminescence, 48 h; series mostly up to 57.5 µM
Procedure, shortened: as §1

[6] = system: Hek293T; conditions: Gynecologic cancer cell panel viability, ATPlite luminescence, 48 h, control line for the selectivity index; series mostly up to 57.5 µM
Procedure, shortened: as §1

[7] = system: JEG-3; conditions: Gynecologic cancer cell panel viability, ATPlite luminescence, 48 h; series mostly up to 57.5 µM
Procedure, shortened: as §1

[8] = system: OV90; conditions: Gynecologic cancer cell panel viability, ATPlite luminescence, 48 h; series mostly up to 57.5 µM
Procedure, shortened: as §1

[9] = system: PA-1; conditions: Gynecologic cancer cell panel viability, ATPlite luminescence, 48 h; series mostly up to 57.5 µM
Procedure, shortened: as §1

[10] = system: SKOV3; conditions: Gynecologic cancer cell panel viability, ATPlite luminescence, 48 h; series mostly up to 57.5 µM
Procedure, shortened: as §1

[11] = system: Tov-21-G; conditions: Gynecologic cancer cell panel viability, ATPlite luminescence, 48 h; series mostly up to 57.5 µM
Procedure, shortened: as §1

[12] = system: Tov112D; conditions: Gynecologic cancer cell panel viability, ATPlite luminescence, 48 h; series mostly up to 57.5 µM
Procedure, shortened: as §1
% is scaled to controls: 0 for no effect and ±100 for the full control effect; potency is read from the fitted curve at half-maximal effect.

COc1cc(C2OC(c3ccc(OC)c(OC)c3)C(C)C2C)ccc1O (stereo not given)
inactive: Potency [1] | Potency [2] | Potency [3] | Potency [4] | Potency [5] | Potency [6] | Potency [7] | Potency [8] | Potency [9] | Potency [10] | Potency [11] | Potency [12]

Nc1nc(OCc2cc(Br)cs2)c2[nH]cnc2n1
inactive: Potency [1] | Potency [2] | Potency [3] | Potency [4] | Potency [5] | Potency [6] | Potency [7] | Potency [8] | Potency [9] | Potency [10] | Potency [11] | Potency [12]

Clc1cccc(COc2cncc(N3CCNCC3)n2)c1
inactive: Potency [1] | Potency [2] | Potency [3] | Potency [4] | Potency [5] | Potency [6] | Potency [7] | Potency [8] | Potency [9] | Potency [10] | Potency [11] | Potency [12]

NS(=O)(=O)c1ccc(N2N=C(c3ccccc3)CC2c2ccccc2)cc1 (stereo not given)
inactive: Potency [1] | Potency [2] | Potency [3] | Potency [4] | Potency [5] | Potency [6] | Potency [7] | Potency [8] | Potency [9] | Potency [10] | Potency [11] | Potency [12]

CC[C@H]1CN(c2nc(N)c(C(N)=O)nc2Cl)CCN1C1CCN(Cc2ccc(Cl)cc2)CC1
inactive: Potency [1] | Potency [2] | Potency [3] | Potency [4] | Potency [5] | Potency [6] | Potency [7] | Potency [8] | Potency [9] | Potency [10] | Potency [11] | Potency [12]

CCNC(=O)N1CCCN(c2ccc(C(=O)NCCc3ccc(Cl)cc3Cl)cc2NC(=O)c2cccc(Cl)c2)CC1
active: Potency [10] 1000 nM
inactive: Potency [1] | Potency [2] | Potency [3] | Potency [4] | Potency [5] | Potency [6] | Potency [7] | Potency [8] | Potency [9] | Potency [11] | Potency [12]

CCc1ccccc1OC[C@@H](O)CN[C@H]1CCCc2ccccc21
inactive: Potency [1] | Potency [2] | Potency [3] | Potency [4] | Potency [5] | Potency [6] | Potency [7] | Potency [8] | Potency [9] | Potency [10] | Potency [11] | Potency [12]

CC(C)(C)C1CCN(C(=O)n2ncc(C(O)(c3ccccc3)c3ccccc3)n2)CC1
inactive: Potency [1] | Potency [2] | Potency [3] | Potency [4] | Potency [5] | Potency [6] | Potency [7] | Potency [8] | Potency [9] | Potency [10] | Potency [11] | Potency [12]

CC1(C)CC[C@]23CO[C@@]4(CCC5[C@@]6(C)CC[C@H](O[C@@H]7OC[C@H](O[C@@H]8O[C@H](CO)[C@@H](O)[C@H](O)[C@H]8O[C@@H]8OC[C@@H](O)[C@H](O)[C@H]8O)[C@H](O)[C@H]7O)[C@@](C)(CO)C6CC[C@@]5(C)[C@]4(C)CC2=O)[C@@H]3C1 (stereo not given in full)
inactive: activity change, negative = cytotoxicity [1] -27.4% [at 11.6 µM] | activity change, negative = cytotoxicity [2] 7.02% [at 11.6 µM] | activity change, negative = cytotoxicity [3] -3.31% [at 11.6 µM] | activity change, negative = cytotoxicity [4] 9.11% [at 11.6 µM] | activity change, negative = cytotoxicity [5] 16.9% [at 11.6 µM] | activity change, negative = cytotoxicity [6] 5.05% [at 11.6 µM] | activity change, negative = cytotoxicity [7] -8.75% [at 11.6 µM] | activity change, negative = cytotoxicity [8] -4.17% [at 11.6 µM] | activity change, negative = cytotoxicity [9] 10.3% [at 11.6 µM] | activity change, negative = cytotoxicity [10] -7.83% [at 11.6 µM] | activity change, negative = cytotoxicity [11] -3.45% [at 11.6 µM] | activity change, negative = cytotoxicity [12] 1.26% [at 11.6 µM]

COc1cccc(N2CCN(C3=Nc4c(F)cccc4[C@H](CC(=O)O)N3c3cc(C(F)(F)F)ccc3OC)CC2)c1
inactive: Potency [1] | Potency [2] | Potency [3] | Potency [4] | Potency [5] | Potency [6] | Potency [7] | Potency [8] | Potency [9] | Potency [10] | Potency [11] | Potency [12]

O=C(O)c1cccc(-c2ccc(-c3cn(C(=O)N4CCCCC4Cc4ccccc4)nn3)cc2)c1 (stereo not given)
inactive: Potency [1] | Potency [2] | Potency [3] | Potency [4] | Potency [5] | Potency [6] | Potency [7] | Potency [8] | Potency [9] | Potency [10] | Potency [11] | Potency [12]

Cc1ccc(C2(C(=O)N3CCC(n4nc(-c5ccccc5)oc4=O)CC3)CC2)cc1
inactive: Potency [1] | Potency [2] | Potency [3] | Potency [4] | Potency [5] | Potency [6] | Potency [7] | Potency [8] | Potency [9] | Potency [10] | Potency [11] | Potency [12]

CC(=O)[C@H]1CC[C@H]2[C@@H]3CC=C4C[C@@H](OS(=O)(=O)O)CC[C@]4(C)[C@H]3CC[C@]12C
inactive: Potency [1] | Potency [2] | Potency [3] | Potency [4] | Potency [5] | Potency [6] | Potency [7] | Potency [8] | Potency [9] | Potency [10] | Potency [11] | Potency [12]

COc1cc(NC(=O)c2cc(C3CC3)on2)c(OC)cc1Cl
inactive: Potency [1] | Potency [2] | Potency [3] | Potency [4] | Potency [5] | Potency [6] | Potency [7] | Potency [8] | Potency [9] | Potency [10] | Potency [11] | Potency [12]

CC(=O)O[C@@H]1C[C@@]23C[C@@]24CC[C@H](O[C@@H]2OC[C@H](O)[C@H](O)[C@H]2O)C(C)(C)[C@@H]4CC[C@H]3[C@]2(C)[C@@H](O)C34O[C@H](C[C@@H](C)[C@@H]3[C@@]12C)[C@@H](C(C)(C)O)O4
inactive: Potency [1] | Potency [2] | Potency [3] | Potency [4] | Potency [5] | Potency [6] | Potency [7] | Potency [8] | Potency [9] | Potency [10] | Potency [11] | Potency [12]
